Data taken from the supplement of paper PMC6555819.

Assays:
Test in all cases: PBM binding z-score (relative to random genomic background probes); higher = stronger binding; sequences stand for … in GC…GCGATTGACAGCGTAGAATGAAGG
[1] = tested on: PPARg:RXRa DBDmut IVT, anti-RXR (DBD mutation: RXRa K156A/R161A, NR concentration 270 nM, RXRa partner concentration 90 nM)
Procedure, shortened: (§1)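 Regression normalization was applied to scanned fluorescence from custom Agilent 4×180K protein-binding microarrays. Before scanning, arrays were incubated 1 h with ligand-free nuclear receptor dimers, and binding was detected with antibodies against each partner (one per run). Binding z-scores use the random background probes as reference.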

[2] = tested on: PPARg:RXRa IVT, anti-PPARg (NR concentration 270 nM, RXRa partner concentration 90 nM)
Procedure, shortened: as §1

[3] = tested on: PPARg DBDmut:RXRa IVT, anti-PPARg (DBD mutation: PPARg1 K132A/R137A, NR concentration 270 nM, RXRa partner concentration 90 nM)
Procedure, shortened: as §1

[4] = tested on: PPARg DBDmut IVT, anti-PPARg (DBD mutation: PPARg1 K132A/R137A, NR concentration 270 nM)
Procedure, shortened: as §1

[5] = tested on: PPARg homodimer (NR concentration 180 nM)
Procedure, shortened: as §1

[6] = tested on: PXR:RXRa (NR concentration 270 nM, RXRa partner concentration 90 nM)
Procedure, shortened: as §1

[7] = tested on: PXR homodimer (NR concentration 270 nM)
Procedure, shortened: as §1

[8] = tested on: RARa:RXR (NR concentration 270 nM, RXRa partner concentration 90 nM)
Procedure, shortened: as §1

[9] = tested on: RARa homodimer (NR concentration 270 nM)
Procedure, shortened: as §1

[10] = tested on: RARb:RXRa (NR concentration 270 nM, RXRa partner concentration 90 nM)
Procedure, shortened: as §1

[11] = tested on: RARb homodimer (NR concentration 270 nM)
Procedure, shortened: as §1

[12] = tested on: RARg:RXRa (NR concentration 270 nM, RXRa partner concentration 90 nM)
Procedure, shortened: as §1

[13] = tested on: RARg homodimer (NR concentration 270 nM)
Procedure, shortened: as §1

[14] = tested on: RXRa DBDmut IVT, anti-RXR (DBD mutation: RXRa K156A/R161A, NR concentration 90 nM)
Procedure, shortened: as §1

[15] = tested on: RXRa homodimer (NR concentration 180 nM)
Procedure, shortened: as §1

[16] = tested on: THRa:RXRa (NR concentration 90 nM, RXRa partner concentration 90 nM)
Procedure, shortened: as §1

[17] = tested on: THRa homodimer (NR concentration 90 nM)
Procedure, shortened: as §1

[18] = tested on: VDR homodimer (NR concentration 270 nM)
Procedure, shortened: as §1

Sequence	PBM binding z-score [1]	PBM binding z-score [2]	PBM binding z-score [3]	PBM binding z-score [4]	PBM binding z-score [5]	PBM binding z-score [6]	PBM binding z-score [7]	PBM binding z-score [8]	PBM binding z-score [9]	PBM binding z-score [10]	PBM binding z-score [11]	PBM binding z-score [12]	PBM binding z-score [13]	PBM binding z-score [14]	PBM binding z-score [15]	PBM binding z-score [16]	PBM binding z-score [17]	PBM binding z-score [18]
ATATGTAGGTTAAGGGTCATTCCGGTTGGTTCGC	7.18	7.95	2.74	3.31	3.95	5.32	1.33	5.86	1.66	3.58	3.85	4.63	3.26	2.44	5.95	3.49	1.62	4.26
AGTCATAGTTCAGGACGAGGTAACGTAAAGCACG	-0.922	0.674	0.901	0.714	0.947	1.13	0.0157	1.31	0.185	2.59	1.82	2.66	2.61	0.51	1.39	3.35	1.67	0.515
ACATGTAGGTTATCGGGTCATTCAGTTTGCGCAT	6.89	6.82	3.46	3.12	5.01	4.02	6.61	3.88	2.25	2.61	3.23	3.35	2.41	1.87	3.6	3.32	3.05	4.06
CATACAGGGTCAACTAGGCCAGAGTAGGGACGGC	2.92	4.23	1.17	0.243	2.2	3.61	0.451	4.7	0.953	4.66	3.62	5.7	5.42	2.74	6.54	3.74	1.5	2.36
CCTTACGGGTCACTCCAGGTTATAACATCGGAGT	2.06	3.72	1.23	0.622	1.05	4.66	0.462	3.51	-0.23	3.67	3	4.24	3.97	1.31	4.36	5.32	0.437	1.19
CCTACTGGGTCAAAAAGGTCATTGATGCCGATAA	5.6	6.85	0.701	-0.419	4.23	6.02	9.56	6.15	2.31	4.66	5.05	6.12	5.84	1.56	6.62	3.76	1.1	4.79
ATTTCTAGGTAACCAAGTTCAGTGAATGCCGAAC	5.61	4.97	2.81	3.03	1.16	2.1	1.89	0.832	1.02	1.49	1.55	0.786	0.952	0.875	0.621	1.81	0.761	3.08
ACTTACGGGTCAACGAGATTATAGCACGCGTATA	3.56	4.11	1.69	2.1	2.79	3.31	0.376	4.37	1.47	4.23	2.96	5.12	4.89	2.05	5.72	2.67	0.499	1.35
TCTGCTAGGTCAACGATAGTCAGCTAATCTGCTA	4.19	4.2	0.616	0.703	0.481	1.31	-0.482	1.98	-0.872	3.99	2.84	3.9	4.6	0.919	2.63	2.67	0.277	-0.234
GCTTACGGGTCAAATGTTATAGCATGAATAGAAT	4.4	4.44	1.56	1.2	2.47	3.34	-0.148	4.24	0.995	3.88	2.6	4.88	4.02	2.4	5.86	2.54	-0.146	1.1
TATACAGGTTCAAAGGCCAGAGTACGAATGTCGA	0.255	1.44	0.672	0.97	1.53	2.53	1.35	2.91	1.41	2.2	1.82	2.45	1.79	4.01	3.63	1.25	-0.0522	4.75
CAAACTAGGTCAACGGTCAAAGTCGAGCCAACCA	8.71	9.01	1.94	3.3	2.91	2.17	0.267	3.71	0.962	4.51	3.76	4.94	5.4	2.12	4.02	3.14	1.31	1
GCATATAGGTAGTACAAGGTGAAAGTCCGATTGT	0.709	1.04	0.664	0.977	-0.146	0.403	0.176	0.66	0.249	0.368	0.817	0.404	0.395	0.422	0.53	3.23	1.02	0.0912
GGAACGTGGGCAAGTTGATAGCAGAGTTTGATGG	0.19	-0.544	-0.762	-0.713	-0.313	-0.46	0.121	-0.634	-0.639	-0.191	-0.282	-0.487	-0.279	0.175	-0.184	-0.685	-0.691	0.343
ATCGAAAGGTCGAGGTGAGTCTAGAGAAAGGGAA	0.536	2.56	0.697	0.961	1.92	3.05	0.144	3.67	0.714	4.31	2.89	4.34	4.48	0.715	4.46	3.01	0.76	0.695
